# The entries come from a sample that favours hits as a whole.
# VDR inhibitor: Inhibitors of the vitamin D receptor (VDR): qHTS | Vitamin D3 receptor (Homo sapiens), P11473 | VDR-SRC2-3 peptide fluorescence polarization, 2 h | Potency, µM, without a hit: max response, negative = inhibition, most hits filed as inhibitors | 400,000 tested, 0.93% active; further: on the % scale 0 is the no-effect control and ±100 the full control effect
#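 FP read-out; VDR + SRC2-3 coactivator peptide; 23 nl compound by pintool; 2 h RT incubation; reagents held at 4 deg C, protected from light.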
# 12-LOX inh: Primary qHTS assay for inhibitors of human arachidonate 12S-lipoxygenase (ALOX12): Round 2; Polyunsaturated fatty acid lipoxygenase ALOX12 (Homo sapiens), P18054; purified 12hLO, xylenol orange hydroperoxide absorbance; Potency, µM (series often up to 108 µM), for the others: top-dose activity change, negative = inhibition, usual class: inhibitors; 580,000 tested, 1.1% active; further: on the % scale 0 is the no-effect control and ±100 the full control effect
# Target sequence (P18054 whole entry, looked up): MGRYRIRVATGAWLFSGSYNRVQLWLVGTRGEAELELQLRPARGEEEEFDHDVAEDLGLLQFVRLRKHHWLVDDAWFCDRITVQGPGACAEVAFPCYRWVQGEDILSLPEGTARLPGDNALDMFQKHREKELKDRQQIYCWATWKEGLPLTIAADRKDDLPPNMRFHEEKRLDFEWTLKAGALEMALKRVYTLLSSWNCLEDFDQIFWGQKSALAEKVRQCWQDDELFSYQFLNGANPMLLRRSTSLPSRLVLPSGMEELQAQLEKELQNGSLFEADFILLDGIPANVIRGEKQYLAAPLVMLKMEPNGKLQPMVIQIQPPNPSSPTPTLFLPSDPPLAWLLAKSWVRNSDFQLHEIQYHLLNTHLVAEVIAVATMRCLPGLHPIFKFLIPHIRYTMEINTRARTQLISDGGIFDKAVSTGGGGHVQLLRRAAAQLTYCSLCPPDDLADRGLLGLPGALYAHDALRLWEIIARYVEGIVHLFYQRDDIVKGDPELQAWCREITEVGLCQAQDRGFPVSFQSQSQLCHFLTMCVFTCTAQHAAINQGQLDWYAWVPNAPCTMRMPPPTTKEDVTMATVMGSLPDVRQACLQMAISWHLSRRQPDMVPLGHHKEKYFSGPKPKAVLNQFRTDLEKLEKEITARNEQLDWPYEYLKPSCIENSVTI
#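 Purified human 12hLO at 150 nM in 25 mM Hepes, 0.01% Triton X-100, pH 7.0, preincubated 15 min at room temperature with compound. Reaction started with 40 uM arachidonic acid, 30 min at room temperature. Hydroperoxide measured by Fe-xylenol orange, 573/405 nm absorbance ratio.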
# G9a block: qHTS Assay for Inhibitors of Histone Lysine Methyltransferase G9a | Histone-lysine N-methyltransferase EHMT2 (Homo sapiens), Q96KQ7 | G9a H3K9 monomethylation, AlphaScreen, 2 h | Potency, µM (highest dose often 102 µM), for the others: at the top dose activity, negative = inhibition, actives largely listed as inhibitors | 350,000 tested, 8.8% active | AID 504332, 2011; further: on the % scale 0 is the no-effect control and ±100 the full control effect; nearly all actives have a fitted effect of over 75% in size
#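 Quantitative HTS format: methyltransferase activity on a biotin-tagged H3K9 peptide is measured by AlphaScreen, using a rabbit anti-monomethyl-H3K9 antibody with streptavidin donor and anti-IgG acceptor beads. Final levels are 20 nM enzyme, 500 nM peptide, 20 uM SAM; 2 h RT.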
# Glioma ERSR ind: qHTS for Inducers of the Endoplasmic Reticulum Stress Response (ERSR) in Human Glioma: qHTS; Potency, µM, for the others: top-dose activation, actives largely listed as activators; AID 602332, 2012; U87-MG GRP78 promoter luciferase reporter, 16 h; 420,000 tested, 0.02% active; further: series mostly up to about 76 µM; % of control where 0% means no effect; nearly all actives have a fitted effect of over 35% in size
#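 Stably transfected U87-MG glioma cells carrying a GRP78-based luciferase sensor; 16 h compound incubation. Luminescence end-point read 10 min after Bright-Glo addition at room temperature.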
# Sfp inh: qHTS Assay for Inhibitors of Bacillus subtilis Sfp phosphopantetheinyl transferase (PPTase); 4'-phosphopantetheinyl transferase ffp (Bacillus subtilis), Q9F4F7; Potency, µM, for inactives: largest response in the series, negative = inhibition, actives largely listed as inhibitors; 310,000 tested, 3.5% active; Biochemical Sfp PPTase activity, qHTS; AID 1490, 2009;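 further: the enzyme is Sfp with the accession as filed and its product quenches rhodamine fluorescence; 0% = enzyme reaction without inhibitor and -100% = no enzyme wells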
#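 With Hepes-Na pH 7.6 buffer containing 10 mM MgCl2, Sfp (15 nM) modified BHQ-2-YbbR (12.5 uM) using rhodamine-CoA (5 uM). Two reads 30 minutes apart at 525/598 nm yielded each well's rate.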
# Starred values were filed as active, the others as inactive; i = inactive; ? = inconclusive; · = no result shown; [ ] = another dose, or the depositor's remark. The call rests on the fitted dose curve; in most records, active means well fitted curve in the direction sought with a large enough effect; inconclusive means small, poorly fitted or top-dose-only effect, or another doubt; inactive means no such curve, though single readings can be large; an effect the other way counts as inactive or inconclusive. Potency means the concentration at half of the fitted maximal effect.
SMILES,VDR inhibitor,12-LOX inh,G9a block,Glioma ERSR ind,Sfp inh
CCCSC1=N/C(=C\c2ccc([N+](=O)[O-])o2)C(=O)S1,79µM*,40µM*,?,-1%,40µM*
O=C(O)c1ccc2cc[nH]c2c1,-1%,-22%,3%[59 µM],-1%,16%
CC(=O)NCCCC(=O)NNC1CC(=O)N(c2cccc(Cl)c2)C1=O (configuration not stated),?,0%,5.6µM*,-3%,?
Cc1nc2ncnn2c(N2CCCCCC2)c1Cc1ccccc1,·,16%,·,·,·
CCC(C)c1ccc(NC(=O)CN(C)CC(=O)Nc2cccc(OC)c2)cc1 (configuration not stated),23%,33%,50µM*,-2%,-31%
CN(C)C(=O)c1ccc(Cl)cc1NS(=O)(=O)c1cccc(F)c1,·,6%,·,·,·
Cc1ccc(NC(=O)N2CCC(c3nc4c(nnn4Cc4cccc(Cl)c4)c(=O)[nH]3)CC2)cc1,11%,9%,21%[59 µM],-1%,?
COc1ccc(C(C)=O)cc1Br,·,-4%,·,·,·
NC(=S)N=Nc1c(O)[nH]c2cc(F)c(F)cc12,-6%,7%,6%[59 µM],-5%,45µM*
NS(=O)(=O)c1ccc(-n2ncc3c(=O)[nH]c(SCC(=O)Nc4nccs4)nc32)cc1,-17%,?,45µM*,-2%,3%
NC(=O)COC(=O)c1ccc(C2Nc3ccccc3S(=O)(=O)N2)cc1 (configuration not stated),·,-7%,·,·,·
COc1ccc(OC)c(-c2cc(C(=O)N3CCN(c4ncccn4)CC3)c3ccccc3n2)c1,-1%,-3%,?,-2%,9%
CCOC(=O)c1c(/N=C/c2cccc([N+](=O)[O-])c2O)sc2c1CCC2,-32%,?,·,-4%,18µM*
Cc1ccc(S(=O)(=O)N2CCOCC(=O)NCCOCCNC(=O)COCC2)cc1,-4%,4%,23%[59 µM],-1%,1%
Cc1ccc(C(=O)NC(=S)Nc2ccccc2N2CCOCC2)cc1C,6%,·,22µM*,-5%,4%
O=C1NN(c2ccccc2)C(=O)C1=Cc1ccccc1,·,?,·,0%,·
Cc1cc(Cl)ccc1OCC(=O)n1cc(C(=O)c2cc(Cl)ccc2O)cn1,·,·,79µM*,·,23%
CCOC(=O)c1ccc(NC(=O)c2c(NCc3cc(OC)ccc3OC)sc3c2CCC3)cc1,22%,-29%,5µM*,-1%,·
CC(=O)CC(=O)Nc1ccc(C(N)=O)cc1,-22%,0%,25µM*,0%,-5%
N#Cc1cccc(NC(=O)CSc2nnc(-c3ccc(F)cc3)n2CC2CCCO2)c1 (configuration not stated),·,22%,·,·,·
Cc1ccc(N2C(=O)[C@@H]3[C@H](C2=O)[C@H]2C=C(C(=O)c4ccccc4)C=CN2[C@@H]3C(=O)c2ccc(Cl)cc2)cc1,3%,-27%,2.2µM*,-3%,-14%
COc1ccc(NC(=O)CSc2nc3[nH]ncc3c(=O)[nH]2)cc1OC,20%,-1%,45µM*,0%,·
CCOC(=O)C(=O)N1CCN(c2nc(-c3ccc(Cl)cc3)cs2)CC1,1%,-27%,40µM*,0%,-6%
O=C(c1ccc(F)cc1F)N(Cc1ccco1)C1CC1,·,0%,·,·,·
CCC(=O)N1N=C(c2ccc(C)cc2)CC1c1ccco1 (configuration not stated),7%,22%,45µM*,2%,-4%
SMILES,VDR inhibitor,12-LOX inh,G9a block,Glioma ERSR ind,Sfp inh
O=C(c1cc2ccccc2[nH]1)N(Cc1ccc(F)cc1)C1CC1,·,6%,·,·,·
CCOC(=O)c1sc(NC(=O)c2ccc(S(=O)(=O)N3CCCCC3)cc2)nc1-c1ccccc1,-3%,0%,-2%[59 µM],-6%,-4%
CCCCn1cnc2cc(NCc3ccncc3)ccc21,-2%,20%,?,-6%,1%
COc1cccc(N2C(=O)NC(=NC3CCCCC3)C23CCN(Cc2ccsc2)C3)c1 (configuration not stated),·,9%,·,·,·
COc1cc(NC(=O)CSc2nccc(C)n2)c(C(=O)O)cc1OC,-10%,-2%,?,-5%,?
C/C(CCC(C)C)=N\NC(=S)NCc1ccccc1,-24%,?,45µM*,-6%,-13%
CC(=O)c1c(O)c2cccc3c2n(c1=O)CCC3,-5%,?,14%,-3%,-6%
COc1ccc(-n2nc3cc(N)c(Br)cc3n2)cc1,-27%,-8%,17%[0.501 µM],3%,-6%
NC(=O)c1c(NC(=O)c2ccccc2)sc2c1CCC2,?,?,-44%,?,-3%
O=c1[nH]c(=S)[nH]nc1Cc1ccc(Cl)c(Cl)c1,-8%,6.3µM*,50µM*,-1%,25%
Cc1ccc(NC2=C(Cl)C(=O)c3ccccc3C2=O)cc1,-8%,14%,79µM*,-11%,16%
Cc1c(Cl)cccc1NC(=O)c1ccc(NC(=O)C2=CSCCO2)cc1,·,-20%,·,·,·
COc1ccc(-c2cc(C(=O)N3CCN(c4ncccn4)CC3)c3ccccc3n2)c(OC)c1,-15%,-20%,?,0%,-2%
COc1ccc(CCNc2nc3ccccc3n3nnnc23)cc1OC,-13%,5%,8%,5%,-20%
Cc1nc2cc(-c3ccccc3)nn2c(C)c1CCC(=O)NCCC(C)C,·,8%,·,·,·
Cc1ccc(S(=O)(=O)N2CC(O)CC2C(=O)OCc2nc3sc(C)c(C)c3c(=O)[nH]2)cc1 (configuration not stated),9%,?,4µM*,-5%,14%
Cc1ccc(NCCC(=O)c2cccs2)cc1C,?,-11%,32µM*,-2%,11%
CC(c1ccccc1)N1C(=O)CC(Sc2ncccc2C(=O)O)C1=O (configuration not stated),9%,-19%,22µM*,-5%,12%
CCCCn1c2ccc(C)cc2c2nnc(SCCN3CCCCC3)nc21,17%,-14%,?,-2%,2%
CCOC(=O)c1c(NC(=O)CSc2ncn[nH]2)sc(C(=O)N(C)C)c1C,-14%,1%,50µM*,-3%,·
COc1ccc2c(c1)[N+](C)(C)C(C)(C)C=C2C,-23%,32µM*,?,-1%,-13%
COC(=O)c1ccc(O)c(Sc2cc(C(=O)OC)ccc2O)c1,-12%,?,10µM*,-1%,?
CC(=O)Nc1sc2c(c1C#N)CCN(Cc1ccccc1)C2,-17%,3%,·,3%,-14%
CC1CN(CCOc2cccc(Oc3ccccc3)c2)CC(C)O1 (configuration not stated),-9%,?,10µM*,-3%,15%

# Screening results as filed in PubChem.
